Measurements published in the antibiotic and cytotoxicity screens of Wong et al. (2023).
Screen size: about 39,000 compounds; about 3,300 (8.5%) were called active. Only a selection was taken, and actives are over-represented in it overall.

These molecules were tested on HepG2 (assay: cytotoxicity call (relative viability < 0.9)). Conditions: 10 µM.
For `C[C@H](CO)N1C[C@H](C)[C@H](CN(C)Cc2ccc(-c3ccccc3)cc2)Oc2c(NS(=O)(=O)c3ccccc3)cccc2C1=O`, the cytotoxicity call was “inactive”. For `C[C@@H]1CN([C@H](C)CO)C(=O)c2cc(NC(=O)c3ccccc3)ccc2O[C@@H](C)CCCCO[C@H]1CN(C)C(=O)Nc1ccc(C(F)(F)F)cc1`, the cytotoxicity call was “inactive”. In the case of `C=CCC[C@H](Cc1ccc(F)cc1)C(=O)OC[C@@H]1CCCN1C(=O)[C@H](CC=C)CC(=O)N(CCO)Cc1ccccc1`, the cytotoxicity call is reported as “inactive”. `Cc1noc(C)c1NC(=O)Nc1ccc2c(c1)C(=O)N([C@@H](C)CO)C[C@@H](C)[C@@H](CN(C)Cc1ccncc1)OCCCC[C@H](C)O2` was tested, and the cytotoxicity call was “inactive”. For `COc1ccc(CN(C)C[C@H]2OCCCC[C@@H](C)Oc3ccc(NC(=O)Nc4c(C)noc4C)cc3C(=O)N([C@@H](C)CO)C[C@@H]2C)cc1`, the cytotoxicity call was “inactive”. `C[C@H](CO)N1C[C@H](C)[C@H](CN(C)Cc2ccc(Oc3ccccc3)cc2)OCc2ccccc2-c2ccccc2C1=O` was tested, and the cytotoxicity call was “inactive”. `C[C@H]1CN([C@@H](C)CO)C(=O)c2cccc(NC(=O)C3CCOCC3)c2O[C@H]1CN(C)Cc1ccncc1` was tested, and the cytotoxicity call was “inactive”. `C=CCC[C@@H](Cc1ccc(F)cc1)C(=O)OC[C@@H](NC(=O)[C@@H](CC=C)CC(=O)N(CCO)Cc1ccccc1)c1ccccc1` was tested, and the cytotoxicity call was “active”. With `C[C@H](CO)N1C[C@H](C)[C@H](CN(C)C(=O)NC2CCCCC2)Oc2ccc(NC(=O)Cn3cnnn3)cc2CC1=O` the cytotoxicity call was “inactive”. For `C[C@H]1CN([C@@H](C)CO)C(=O)Cc2cc(NC(=O)Nc3cccc4ccccc34)ccc2O[C@@H]1CN(C)Cc1ccc(Oc2ccccc2)cc1`, the cytotoxicity call was “inactive”. With `COc1cccc(NC(=O)N(C)C[C@@H]2Oc3ncc(C#Cc4ccncc4)cc3C(=O)N([C@@H](C)CO)C[C@H]2C)c1` the cytotoxicity call was “inactive”. `C[C@H]1CN([C@@H](C)CO)C(=O)c2cc(NS(=O)(=O)c3ccc(F)cc3)ccc2O[C@@H]1CN(C)CC1CC1` was tested, and the cytotoxicity call was “inactive”. With `COc1ccc([C@H]([C@@H](O)Cc2ccccc2)N(C/C=C/[C@@H](O)c2ccccc2)[C@@H](Cc2ccccc2)C(OC)OC)cc1` the cytotoxicity call was “inactive”. In the case of `Cc1noc(C)c1S(=O)(=O)Nc1ccc2c(c1)CC(=O)N([C@H](C)CO)C[C@@H](C)[C@@H](CN(C)Cc1ccc(Oc3ccccc3)cc1)O2`, the cytotoxicity call is reported as “inactive”. In the case of `O=C(CCCCCC(=O)Nc1ccccc1O)N/N=C/[C@H](O)[C@@H](O)[C@H](O)[C@H](O)CO[C@H]1O[C@H](CO)[C@H](O)[C@H](O)[C@H]1O`, the cytotoxicity call is reported as “inactive”. `COc1cccc(CNC(=O)C[C@@H]2C=C[C@H](NC(=O)C3CCOCC3)[C@H](CO)O2)c1` was tested, and the cytotoxicity call was “inactive”. For `CCCCCCCCCCCCCCCCCCCCCCCCCCCCO`, the cytotoxicity call was “inactive”. With `O=C(O[C@@H]1O[C@H]2COC(=O)c3cc(O)c(O)c(O)c3-c3c(cc(O)c(O)c3O)C(=O)O[C@@H]([C@H]1O)[C@@H]2O)c1cc(O)c(O)c(O)c1` the cytotoxicity call was “inactive”. `C[C@H](CO)N1C[C@H](C)[C@H](CN(C)S(C)(=O)=O)Oc2c(NS(=O)(=O)c3cn(C)cn3)cccc2C1=O` was tested, and the cytotoxicity call was “active”. `Cc1noc(C)c1NC(=O)Nc1ccc2c(c1)CC(=O)N([C@@H](C)CO)C[C@H](C)[C@@H](CN(C)S(=O)(=O)c1c(C)noc1C)O2` was tested, and the cytotoxicity call was “inactive”. In the case of `C[C@@H]1CN([C@@H](C)CO)C(=O)c2cccc(NC(=O)C3CCCCC3)c2O[C@@H]1CN(C)C(=O)Nc1cccc2ccccc12`, the cytotoxicity call is reported as “inactive”. For `COCC#Cc1cnc2c(c1)C(=O)N([C@H](C)CO)C[C@H](C)[C@H](CN(C)C(=O)CN1CCOCC1)O2`, the cytotoxicity call was “inactive”. For `COCC(=O)N(C)C[C@H]1Oc2cc(C#Cc3ccccc3)ccc2S(=O)(=O)N([C@H](C)CO)C[C@H]1C`, the cytotoxicity call was “inactive”. With `CC(C)NC(=O)N(C)C[C@@H]1OCCCC[C@@H](C)Oc2ccc(NC(=O)Nc3ccccc3)cc2C(=O)N([C@@H](C)CO)C[C@@H]1C` the cytotoxicity call was “inactive”. In the case of `C[C@@H]1CN([C@H](C)CO)C(=O)Cc2cc(NS(=O)(=O)c3ccccc3)ccc2O[C@@H]1CN(C)S(C)(=O)=O`, the cytotoxicity call is reported as “inactive”. `CC(C)(C)[S@@](=O)N1Cc2cc(C(=O)N3CCCCC3)nc(-c3cccc(-c4ccccc4F)c3)c2[C@H]1CCO` was tested, and the cytotoxicity call was “inactive”. For `NCc1ccc(-c2nc3ccccc3o2)cc1`, the cytotoxicity call was “inactive”. For `Cc1noc(C)c1NC(=O)Nc1ccc2c(c1)C(=O)N([C@@H](C)CO)C[C@H](C)[C@@H](CN(C)Cc1ccncc1)OCCCC[C@H](C)O2`, the cytotoxicity call was “inactive”. `CCOC(=O)CCc1n[nH]c(=O)[nH]c1=O` was tested, and the cytotoxicity call was “inactive”. For `C[C@H]1CN([C@@H](C)CO)C(=O)Cc2cc(NS(=O)(=O)c3cn(C)cn3)ccc2O[C@H]1CN(C)C`, the cytotoxicity call was “inactive”. In the case of `Cc1ccc(S(=O)(=O)Nc2ccc3c(c2)C(=O)N([C@H](C)CO)C[C@H](C)[C@H](CN(C)Cc2ccc(Cl)c(Cl)c2)O3)cc1`, the cytotoxicity call is reported as “active”. `C[C@H](CO)N1C[C@H](C)[C@H](CN(C)S(=O)(=O)c2cn(C)cn2)Oc2ccc(NC(=O)Nc3ccccc3)cc2CC1=O` was tested, and the cytotoxicity call was “active”. For `CC(C)NC(=O)N(C)C[C@@H]1Oc2cc(-c3ccccc3F)ccc2S(=O)(=O)N([C@H](C)CO)C[C@@H]1C`, the cytotoxicity call was “inactive”. For `C[C@@H]1CN([C@@H](C)CO)C(=O)Cc2cc(NC(=O)Nc3ccc4c(c3)OCO4)ccc2O[C@H]1CN(C)Cc1ccc(Cl)c(Cl)c1`, the cytotoxicity call was “active”. With `CN(C)CCCNC(=O)C[C@@H]1CC[C@@H]2[C@H](COC[C@H](O)CN2S(=O)(=O)c2ccc(Cl)cc2)O1` the cytotoxicity call was “inactive”. In the case of `COc1ccc(C#Cc2ccc3c(c2)[C@]2(C(=O)N3)[C@H](c3ccc(OCCO)cc3)N3[C@H](c4ccccc4)[C@H](c4ccccc4)OC(=O)[C@H]3[C@@H]2C(=O)N2CCN(c3ncccn3)CC2)cc1`, the cytotoxicity call is reported as “inactive”. For `C[C@H]1CN([C@@H](C)CO)C(=O)c2cc(NC(=O)Nc3ccc4c(c3)OCO4)ccc2O[C@H]1CN(C)C(=O)Nc1ccc(C(F)(F)F)cc1`, the cytotoxicity call was “inactive”. `C[C@@H]1CN([C@@H](C)CO)C(=O)c2cc(NC(=O)Cc3cn(C)c4ccccc34)ccc2O[C@@H]1CN(C)C(=O)Nc1cccc2ccccc12` was tested, and the cytotoxicity call was “active”. In the case of `C[C@H](CO)N1C[C@H](C)[C@@H](CN(C)S(=O)(=O)c2ccc(F)cc2)OCCCC[C@H](C)Oc2ccc(NC(=O)C3CCCCC3)cc2C1=O`, the cytotoxicity call is reported as “inactive”. For `C[C@@H]1CN([C@H](C)CO)S(=O)(=O)c2ccc(C#Cc3ccncc3)cc2O[C@H]1CN(C)S(=O)(=O)c1ccccc1`, the cytotoxicity call was “active”. In the case of `CCOC(=O)COc1ccc2c(=O)cc(-c3ccccc3)oc2c1`, the cytotoxicity call is reported as “active”. For `C[C@H]1CCCCO[C@H](CN(C)Cc2ccc(Cl)c(Cl)c2)[C@@H](C)CN([C@@H](C)CO)C(=O)c2cc(NS(=O)(=O)c3ccccc3)ccc2O1`, the cytotoxicity call was “active”. In the case of `CS(=O)(=O)N1CCc2ccc(N)cc2C1`, the cytotoxicity call is reported as “inactive”. For `Cc1ccc(S(=O)(=O)Nc2ccc3c(c2)C(=O)N([C@H](C)CO)C[C@H](C)[C@@H](CN(C)Cc2ccc(Cl)c(Cl)c2)OCCCC[C@@H](C)O3)cc1`, the cytotoxicity call was “inactive”. For `COc1ccc(NC(=O)Nc2ccc3c(c2)C(=O)N([C@H](C)CO)C[C@@H](C)[C@H](CN(C)Cc2ccc(-c4ccccc4)cc2)O3)cc1`, the cytotoxicity call was “active”. With `C[C@H]1CN([C@@H](C)CO)C(=O)c2cc(NC(=O)CCC(F)(F)F)ccc2O[C@@H]1CN(C)Cc1ccc(C(=O)Nc2ccccc2N)cc1` the cytotoxicity call was “inactive”. With `C=CCOc1ccc(C(=O)C2=C(O)C(=O)N(CCCN3CCOCC3)[C@@]23C(=O)N(C)c2ccccc23)cc1C` the cytotoxicity call was “inactive”. In the case of `C[C@H]1CCCn2nncc2COCCNC1=O`, the cytotoxicity call is reported as “inactive”. With `Cc1noc(C)c1NC(=O)Nc1ccc2c(c1)C(=O)N([C@H](C)CO)C[C@@H](C)[C@H](CN(C)S(=O)(=O)c1ccc(F)cc1)OCCCC[C@@H](C)O2` the cytotoxicity call was “inactive”. In the case of `CC(O)C(=O)[O-].[NH4+]` (centres undefined), the cytotoxicity call is reported as “inactive”. `CCC(=O)N(C)C[C@H]1Oc2ncc(C#C[C@@H](C)O)cc2C(=O)N([C@@H](C)CO)C[C@H]1C` was tested, and the cytotoxicity call was “inactive”. `COCCOC(=O)N1C(=O)[C@@]2(c3cc(C#CC4=CCCCC4)ccc31)[C@H](C(=O)N1CCc3cc(OC)c(OC)cc3C1)[C@H]1C(=O)O[C@H](c3ccccc3)[C@H](c3ccccc3)N1[C@@H]2c1ccc(O)cc1` was tested, and the cytotoxicity call was “inactive”. With `C[C@@H]1CN([C@H](C)CO)C(=O)c2cc(NC(=O)Nc3ccccc3)ccc2O[C@@H](C)CCCCO[C@@H]1CN(C)Cc1ccc(C(=O)O)cc1` the cytotoxicity call was “inactive”. With `C[C@H]1CN([C@@H](C)CO)C(=O)c2cccc(NC(=O)C3CC3)c2O[C@H]1CN(C)Cc1ccc(Oc2ccccc2)cc1` the cytotoxicity call was “inactive”. In the case of `C[C@@H]1CCCCO[C@H](CN(C)C(=O)Cc2ccccc2)[C@@H](C)CN([C@@H](C)CO)C(=O)c2cc(NC(=O)CCC(F)(F)F)ccc2O1`, the cytotoxicity call is reported as “inactive”. `COc1ccc(CN(C)C[C@@H]2OCCCC[C@@H](C)Oc3ccc(NC(=O)Nc4cccc5ccccc45)cc3C(=O)N([C@H](C)CO)C[C@H]2C)cc1` was tested, and the cytotoxicity call was “active”. `COc1ccc(S(=O)(=O)N[C@@H]2C=C[C@@H](CC(=O)N3CCC(Cc4ccccc4)CC3)O[C@H]2CO)cc1` was tested, and the cytotoxicity call was “inactive”. For `Cc1ccc(S(=O)(=O)Nc2ccc3c(c2)C(=O)N([C@@H](C)CO)C[C@@H](C)[C@@H](CN(C)Cc2ccc(C(F)(F)F)cc2)O3)cc1`, the cytotoxicity call was “inactive”. In the case of `C[C@@H]1CN([C@@H](C)CO)C(=O)c2cccc(NC(=O)c3ccc(-c4nccs4)cc3)c2O[C@@H]1CN(C)Cc1ccc(C(F)(F)F)cc1`, the cytotoxicity call is reported as “active”. In the case of `C[C@@H]1CN([C@@H](C)CO)C(=O)c2cc(NC(=O)C3CCCCC3)ccc2O[C@H]1CN(C)C(=O)Nc1cccc2ccccc12`, the cytotoxicity call is reported as “inactive”. `C[C@@H]1CCCCO[C@H](CN(C)C(=O)NC2CCCCC2)[C@H](C)CN([C@@H](C)CO)C(=O)c2cc(NC(=O)Cc3ccccc3)ccc2O1` was tested, and the cytotoxicity call was “inactive”. In the case of `Cc1ccc(S(=O)(=O)Nc2ccc3c(c2)C(=O)N([C@@H](C)CO)C[C@H](C)[C@H](CN(C)CC2CCCCC2)OCCCC[C@H](C)O3)cc1`, the cytotoxicity call is reported as “inactive”. `C[C@H]1CN([C@@H](C)CO)C(=O)c2cccc(NC(=O)C3CCCCC3)c2O[C@H]1CN(C)Cc1ccc(C(=O)Nc2ccccc2N)cc1` was tested, and the cytotoxicity call was “active”. `COc1ccc(S(=O)(=O)Nc2ccc3c(c2)C(=O)N([C@H](C)CO)C[C@@H](C)[C@@H](CN(C)S(=O)(=O)c2cccs2)O3)cc1` was tested, and the cytotoxicity call was “inactive”. For `Cc1noc(C)c1NC(=O)N(C)C[C@H]1Oc2c(NS(=O)(=O)c3cn(C)cn3)cccc2C(=O)N([C@H](C)CO)C[C@@H]1C`, the cytotoxicity call was “inactive”. For `Cc1ccc(S(=O)(=O)N(C)C[C@@H]2OCCCC[C@@H](C)Oc3ccc(NC(=O)Nc4c(C)noc4C)cc3C(=O)N([C@@H](C)CO)C[C@@H]2C)cc1`, the cytotoxicity call was “inactive”. `CC(C)NC(=O)Nc1ccc2c(c1)C(=O)N([C@H](C)CO)C[C@H](C)[C@@H](CN(C)Cc1ccccc1)OCCCC[C@H](C)O2` was tested, and the cytotoxicity call was “inactive”. In the case of `Cc1c(C)c2c(c(C)c1OC(=O)CCC(=O)O)CC[C@@](C)(CCC[C@H](C)CCC[C@H](C)CCCC(C)C)O2`, the cytotoxicity call is reported as “inactive”. In the case of `Cc1ccc(S(=O)(=O)N(C)C[C@H]2OCCCC[C@H](C)Oc3ccc(NC(=O)C4CCCCC4)cc3C(=O)N([C@@H](C)CO)C[C@@H]2C)cc1`, the cytotoxicity call is reported as “active”.
